The results in this text go back to PubChem BioAssay (EPA / NIEHS).

One may read the AC50 as the midpoint of the concentration-response curve, whichever way the signal moves.

Results filed as inconclusive are left out. Active and inactive are the calls of the source. The calls were made as follows, unless noted: active = hit-call score of the fitted dose curve at least 0.9, where 1 is the maximum; inconclusive = response in the unintended direction; inactive = score below 0.9.

In assay [1] the target is Nuclear receptor subfamily 1 group I member 3 (Homo sapiens) (UniProt Q14994). The assay can be described thus: ATG_CAR_TRANS: Attagene TRANS-FACTORIAL HepG2 Assay for human Constitutive Androstane Receptor (CAR) (AID 2282969).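 Also: activators raise reporter mRNA above DMSO so AC50 marks induction.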 The note with it: HepG2 Attagene TRANS-FACTORIAL CAR reporter. An outline of the steps: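 Readout is reporter mRNA induction, quantified by fluorescent primer extension and capillary electrophoresis after RT-PCR. Cells were HepG2 transiently carrying chimeric NR-Gal4 constructs with GAL4-UAS reporters, treated for 24 h; activity scored upward from DMSO.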

Assay [2] concerns the target Estrogen receptor (Homo sapiens) (UniProt P03372). The assay can be described thus: ATG_ERa_TRANS: Attagene TRANS-FACTORIAL HepG2 Assay for human Estrogen Receptor alpha (ERa) (AID 2282970). The conditions noted are these: HepG2 Attagene TRANS ERa GAL4 reporter, mRNA. An outline of the steps:
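HepG2 cells transiently transfected with multiplexed GAL4-UAS reporter units; ERa activity read via exogenous chimeric NR-Gal4 protein. After 24 hour compound exposure, reporter mRNA measured by RT-PCR with 6-FAM labelling and capillary electrophoresis; gain-of-signal fitted relative to DMSO.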

Assay [3] addresses X-box-binding protein 1 (Homo sapiens) (UniProt P17861). In words: ATG_Xbp1_CIS: Attagene CIS-FACTORIAL HepG2 Assay for human X-box Binding Protein 1 (XBP1) (AID 2282972; active = hit-call score of the fitted dose curve at least 0.9, where 1 is the maximum; inactive = score below 0.9). The note with it: HepG2 XBP1 cis-element reporter, Attagene multiplex; actives raise or lower the signal. In short, it runs like this:
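HepG2 cells transiently transfected with multiple cis-element reporter units report endogenous TF activity; 24 h exposure, then reporter mRNA measured by RT-PCR, 6-FAM labelling, HpaI digestion and capillary electrophoresis. Bidirectional fitting versus DMSO.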

The nature of assay [4]: ATG_GAL4_TRANS: Attagene TRANS-FACTORIAL HepG2 Assay for GAL4 (Internal Marker) (AID 2282976). The note with it: HepG2 Attagene TRANS GAL4 internal marker reporter. In short, it runs like this: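 HepG2 cells transiently transfected with multiplexed GAL4-UAS reporter constructs were dosed for 24 h. Reporter mRNA was measured by RT-PCR, 6-FAM primer extension, HpaI digestion and capillary electrophoresis, and gain of signal was fitted relative to DMSO.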

The target in assay [5] is Bile acid receptor (Homo sapiens) (UniProt Q96RI1). The assay can be described thus: ATG_FXR_TRANS: Attagene TRANS-FACTORIAL HepG2 Assay for Farnesoid X Receptor (FXR) (AID 2282979).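 Also: hits raise reporter mRNA above DMSO so AC50 marks FXR activation.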 The note with it: HepG2 Attagene TRANS FXR-GAL4 reporter transcription. In short, it runs like this: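 HepG2 cells transiently transfected with reporter constructs in which a chimeric FXR-GAL4 protein drives a GAL4-UAS reporter; 24 h compound exposure. Reporter mRNA measured by RT-PCR, FAM labelling, HpaI digestion and capillary electrophoresis; gain-of-signal versus DMSO.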

A short description of assay [6]: ATG_M_06_TRANS: Attagene TRANS-FACTORIAL HepG2 Assay for M06 Transcription Factor (Internal Marker) (AID 2282983). The note with it: HepG2 Attagene TRANS M06 internal marker reporter. In short, it runs like this:
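HepG2 cells transiently transfected with multiplexed GAL4-UAS reporter transcription units; after 24 h compound exposure, reporter mRNA measured by RT-PCR, FAM-labelled primer extension, HpaI digestion and capillary electrophoresis. Gain-of-signal fitted versus DMSO baseline; background control readout.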

Assay [7] can be described thus: ATG_M_32_TRANS: Attagene TRANS-FACTORIAL HepG2 Assay for M32 Transcription Factor (Internal Marker) (AID 2282984). The note with it: HepG2 Attagene TRANS M32 internal marker reporter. In short, it runs like this:
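Measures reporter mRNA induction in human HepG2 liver cells after 24 h chemical treatment. Transcripts from transiently transfected GAL4-UAS reporter units are amplified, fluorescently labelled and sized by capillary electrophoresis; gain of signal relative to DMSO.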

Assay [8] deals with Transcriptional activator Myb (Homo sapiens) (UniProt P10242). The assay can be described thus: ATG_Myb_CIS: Attagene CIS-FACTORIAL HepG2 Assay for human Myeloblastosis (Myb) Proto-Oncogene Transcription Factor (AID 2282986; active = hit-call score of the fitted dose curve at least 0.9, where 1 is the maximum; inactive = score below 0.9). The note with it: HepG2 Attagene CIS-FACTORIAL Myb reporter transcription; actives raise or lower the signal. In short, it runs like this: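 Reporter transcript levels, quantified by fluorescent RT-PCR and capillary electrophoresis, serve as the read-out. Transfected HepG2 cells carrying cis-promoter reporter units are dosed for 24 hours, and curves are fitted bidirectionally against DMSO controls.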

The target of assay [9] is Nuclear respiratory factor 1 (Homo sapiens) (UniProt Q16656). In words: ATG_NRF1_CIS: Attagene CIS-FACTORIAL HepG2 Assay for human Nuclear Respiratory Factor 1 (NRF1) Orphan Gene (AID 2282987; active = hit-call score of the fitted dose curve at least 0.9, where 1 is the maximum; inactive = score below 0.9). The note with it: HepG2 NRF1 cis-element reporter, Attagene multiplex; actives raise or lower the signal. An outline of the steps: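 Multiplexed cis-reporter assay, HepG2 cells, 24 h treatment. Total RNA → oligo(dT) RT → PCR with reporter-specific primers → 6-FAM primer extension → HpaI cut → CE. Bidirectional fit vs DMSO.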

A short description of assay [10]: ATG_NFI_CIS: Attagene CIS-FACTORIAL HepG2 Assay for human Nuclear Factor I (NFI) (AID 2282989; active = hit-call score of the fitted dose curve at least 0.9, where 1 is the maximum; inactive = score below 0.9). The note with it: HepG2 cis-regulatory reporter, NFI response element transcription; actives raise or lower the signal. An outline of the steps: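 Reporter transcripts were measured by RT-PCR with fluorescent primer extension and capillary electrophoresis 24 h post-treatment. HepG2 cells carried transiently transfected cis-regulated reporter constructs reporting endogenous factor activity; gain or loss fitted against DMSO baseline.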

Assay [11] deals with Myc proto-oncogene protein (Homo sapiens) (UniProt P01106). In words: ATG_Myc_CIS: Attagene CIS-FACTORIAL HepG2 Assay for human Myelocytomatosis (Myc) Proto-Oncogene Transcription Factor (AID 2282990; active = hit-call score of the fitted dose curve at least 0.9, where 1 is the maximum; inactive = score below 0.9). The conditions noted are these: HepG2, Attagene cis-reporter transcription factor activity; actives raise or lower the signal. An outline of the steps: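 HepG2, transient MRTU transfection (cis promoters, endogenous TFs); 24 h dosing; TriZol RNA → oligo(dT) RT → PCR → 6-FAM primer extension → HpaI cut → CE. Bidirectional fit vs DMSO.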

Assay [12] addresses Oxysterols receptor LXR-alpha (Homo sapiens) (UniProt Q13133). The assay can be described thus: ATG_LXRa_TRANS: Attagene TRANS-FACTORIAL HepG2 Assay for human Liver X Receptor alpha (LXRa) (AID 2282980). The conditions noted are these: HepG2 Attagene TRANS reporter, LXRa transactivation. In short, it runs like this:
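HepG2 cells were transiently transfected with multiplexed reporter units driven by chimeric LXRa–GAL4 fusion proteins, then dosed for 24 h. Reporter mRNA was quantified by RT-PCR, fluorescent labelling and capillary electrophoresis; gain of signal fitted against DMSO baseline.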

Assay [13] concerns the target Oxysterols receptor LXR-beta (Homo sapiens) (UniProt P55055). In words: ATG_LXRb_TRANS: Attagene TRANS-FACTORIAL HepG2 Assay for human Liver X Receptor beta (LXRb) (AID 2282981). The conditions noted are these: HepG2 Attagene TRANS GAL4-LXRb reporter, mRNA. In short, it runs like this: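 Transient transfection HepG2 (multiplexed RTUs, GAL4-UAS); NR-Gal4 chimera; 24 h exposure; RNA → RT-PCR → 6-FAM primer extension → HpaI → CE; increase vs DMSO.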

Assay [14] deals with Nuclear receptor subfamily 4 group A member 2 (Homo sapiens) (UniProt P43354). The assay can be described thus: ATG_NURR1_TRANS: Attagene TRANS-FACTORIAL HepG2 Assay for human Nuclear Receptor Related Protein 1 (NURR1) (AID 2282985). The conditions noted are these: HepG2 Attagene TRANS reporter, mRNA readout. An outline of the steps: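 Transient transfection of HepG2, human liver cells, with multiple GAL4-UAS reporter transcription units. Cells dosed 24 h, RNA isolated, reverse-transcribed, PCR-amplified, FAM-labelled, HpaI-digested, sized by capillary electrophoresis. DMSO served as negative control.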

Assay [15] has as its target Estrogen-related receptor gamma (Homo sapiens) (UniProt P62508). The assay can be described thus: ATG_ERRg_TRANS: Attagene TRANS-FACTORIAL HepG2 Assay for human Estrogen-Related Receptor gamma (ERRg) (AID 2282977).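 Also: hits increase reporter signal over DMSO so potencies reflect activators.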 The conditions noted are these: HepG2 Attagene TRANS reporter, ERRg transactivation. An outline of the steps: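 HepG2 cells transiently transfected with multiplexed GAL4-UAS reporter units driven by chimeric NR-Gal4 proteins; 24 h exposure. Reporter mRNA quantified by RT-PCR, fluorescent labelling, HpaI digestion and capillary electrophoresis; gain of signal vs DMSO.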

Assay [16] deals with Hepatocyte nuclear factor 4-alpha (Homo sapiens) (UniProt P41235). In words: ATG_HNF4a_TRANS: Attagene TRANS-FACTORIAL HepG2 Assay for human Hepatocyte Nuclear Factor 4 alpha (HNF4a) (AID 2282982). The conditions noted are these: HepG2 HNF4a transactivation reporter, mRNA readout. An outline of the steps: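 Readout is fluorescent reporter-transcript fragments resolved by capillary electrophoresis after RT-PCR from HepG2 cells dosed for 24 h. Cells carried transfected GAL4-UAS reporter constructs measuring exogenous NR-GAL4 chimera activity; DMSO served as baseline.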

Assay [17] in a line: ATG_M_19_TRANS: Attagene TRANS-FACTORIAL HepG2 Assay for M19 Transcription Factor (Internal Marker) (AID 2282974). The conditions noted are these: HepG2 Attagene TRANS-FACTORIAL M19 internal marker reporter. In short, it runs like this:
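Fluorescence of 6-FAM-labelled reporter cDNA fragments, separated by capillary electrophoresis, served as the readout. These derived from HepG2 cells carrying transfected GAL4-UAS reporter units after 24 h dosing, with DMSO as negative control.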

Assay [18] deals with Androgen receptor (Homo sapiens) (UniProt P10275). In words: ATG_AR_TRANS: Attagene TRANS-FACTORIAL HepG2 Assay for human Androgen Receptor (AR) (AID 2282973). The note with it: HepG2 Attagene TRANS-FACTORIAL AR reporter transcription. In short, it runs like this:
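HepG2 cells transiently transfected with multiplexed GAL4-UAS reporter units and chimeric NR-Gal4 fusion; 24 h compound exposure. Reporter mRNA measured by RT-PCR, 6-FAM labelling, HpaI digestion and capillary electrophoresis; gain-of-signal fitted relative to DMSO baseline.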

Assay [19] deals with Glucocorticoid receptor (Homo sapiens) (UniProt P04150). The assay can be described thus: ATG_GR_TRANS: Attagene TRANS-FACTORIAL HepG2 Assay for human Glucocorticoid Receptor (GR) (AID 2282978).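 Also: activators score as hits since higher reporter transcript over DMSO is fitted.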 The conditions noted are these: HepG2 Attagene TRANS GR reporter, mRNA transcription. An outline of the steps:
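Fluorescent capillary-electrophoresis quantitation of reporter mRNA is the readout, taken 24 h after dosing human HepG2 cells carrying transiently transfected GAL4-UAS reporter units activated by chimeric NR-GAL4 fusions; activity scored as induction over DMSO.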

Sequence of Nuclear receptor subfamily 1 group I member 3 (Homo sapiens) (Q14994 whole entry, looked up, the tested form may be a part): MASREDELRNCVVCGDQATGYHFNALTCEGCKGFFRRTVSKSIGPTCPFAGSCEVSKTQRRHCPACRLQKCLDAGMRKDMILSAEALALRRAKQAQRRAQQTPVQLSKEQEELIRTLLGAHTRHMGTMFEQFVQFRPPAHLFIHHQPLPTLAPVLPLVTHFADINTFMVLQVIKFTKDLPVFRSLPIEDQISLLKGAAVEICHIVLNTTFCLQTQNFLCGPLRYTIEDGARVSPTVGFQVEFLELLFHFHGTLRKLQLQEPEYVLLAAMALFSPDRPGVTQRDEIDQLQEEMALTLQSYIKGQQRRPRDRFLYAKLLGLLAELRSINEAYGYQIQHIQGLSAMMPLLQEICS
Sequence of Transcriptional activator Myb (Homo sapiens) (P10242 whole entry, looked up): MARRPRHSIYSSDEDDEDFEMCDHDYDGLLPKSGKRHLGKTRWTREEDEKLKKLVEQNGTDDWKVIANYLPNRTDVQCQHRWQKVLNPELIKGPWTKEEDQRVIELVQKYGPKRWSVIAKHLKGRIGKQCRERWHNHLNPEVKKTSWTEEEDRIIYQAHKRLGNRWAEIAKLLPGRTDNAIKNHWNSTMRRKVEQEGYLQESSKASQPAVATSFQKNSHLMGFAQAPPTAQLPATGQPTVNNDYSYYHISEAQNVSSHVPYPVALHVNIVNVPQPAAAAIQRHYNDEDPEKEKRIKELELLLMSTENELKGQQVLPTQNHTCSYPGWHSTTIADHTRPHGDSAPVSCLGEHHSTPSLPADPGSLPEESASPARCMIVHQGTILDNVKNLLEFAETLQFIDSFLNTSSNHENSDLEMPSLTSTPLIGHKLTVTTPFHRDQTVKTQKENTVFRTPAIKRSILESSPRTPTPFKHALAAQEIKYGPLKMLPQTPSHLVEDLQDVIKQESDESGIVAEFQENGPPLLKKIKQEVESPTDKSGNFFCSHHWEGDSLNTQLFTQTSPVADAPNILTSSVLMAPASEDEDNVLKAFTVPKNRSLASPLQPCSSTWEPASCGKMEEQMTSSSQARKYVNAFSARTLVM
Sequence of X-box-binding protein 1 (Homo sapiens) (P17861 whole entry, looked up): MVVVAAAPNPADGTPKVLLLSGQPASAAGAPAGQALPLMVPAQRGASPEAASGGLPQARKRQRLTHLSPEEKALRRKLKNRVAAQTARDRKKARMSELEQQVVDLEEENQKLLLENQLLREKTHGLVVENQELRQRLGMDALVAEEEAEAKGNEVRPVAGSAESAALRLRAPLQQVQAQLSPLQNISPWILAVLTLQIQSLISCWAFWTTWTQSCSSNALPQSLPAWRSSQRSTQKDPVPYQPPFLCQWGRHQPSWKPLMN
Sequence of Nuclear respiratory factor 1 (Homo sapiens) (Q16656 whole entry, looked up): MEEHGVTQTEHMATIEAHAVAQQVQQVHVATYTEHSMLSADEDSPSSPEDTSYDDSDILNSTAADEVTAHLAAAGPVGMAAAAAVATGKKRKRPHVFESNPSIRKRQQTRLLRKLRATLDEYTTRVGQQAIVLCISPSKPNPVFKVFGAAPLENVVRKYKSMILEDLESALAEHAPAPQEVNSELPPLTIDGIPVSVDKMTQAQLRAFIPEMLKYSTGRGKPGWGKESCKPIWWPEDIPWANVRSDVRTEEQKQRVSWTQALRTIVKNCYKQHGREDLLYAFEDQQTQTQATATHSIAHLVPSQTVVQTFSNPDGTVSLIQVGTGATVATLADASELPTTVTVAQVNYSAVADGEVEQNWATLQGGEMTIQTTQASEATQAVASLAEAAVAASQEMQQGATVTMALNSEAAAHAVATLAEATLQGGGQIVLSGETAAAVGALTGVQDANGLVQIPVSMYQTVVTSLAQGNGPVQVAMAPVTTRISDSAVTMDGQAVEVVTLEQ
Sequence of Myc proto-oncogene protein (Homo sapiens) (P01106 whole entry, looked up): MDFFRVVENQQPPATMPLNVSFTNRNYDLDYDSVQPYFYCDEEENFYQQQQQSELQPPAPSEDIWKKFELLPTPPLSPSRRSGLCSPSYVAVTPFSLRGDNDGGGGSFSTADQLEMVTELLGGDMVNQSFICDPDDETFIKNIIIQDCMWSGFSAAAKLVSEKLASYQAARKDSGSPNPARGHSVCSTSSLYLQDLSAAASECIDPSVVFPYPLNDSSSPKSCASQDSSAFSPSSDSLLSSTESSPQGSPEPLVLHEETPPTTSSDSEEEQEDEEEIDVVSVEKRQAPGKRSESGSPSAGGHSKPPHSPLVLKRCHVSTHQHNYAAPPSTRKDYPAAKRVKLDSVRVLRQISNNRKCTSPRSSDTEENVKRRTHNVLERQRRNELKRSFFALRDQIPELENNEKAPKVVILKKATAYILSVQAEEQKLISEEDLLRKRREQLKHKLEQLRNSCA
Sequence of Nuclear receptor subfamily 4 group A member 2 (Homo sapiens) (P43354 whole entry, looked up, the tested form may be a part): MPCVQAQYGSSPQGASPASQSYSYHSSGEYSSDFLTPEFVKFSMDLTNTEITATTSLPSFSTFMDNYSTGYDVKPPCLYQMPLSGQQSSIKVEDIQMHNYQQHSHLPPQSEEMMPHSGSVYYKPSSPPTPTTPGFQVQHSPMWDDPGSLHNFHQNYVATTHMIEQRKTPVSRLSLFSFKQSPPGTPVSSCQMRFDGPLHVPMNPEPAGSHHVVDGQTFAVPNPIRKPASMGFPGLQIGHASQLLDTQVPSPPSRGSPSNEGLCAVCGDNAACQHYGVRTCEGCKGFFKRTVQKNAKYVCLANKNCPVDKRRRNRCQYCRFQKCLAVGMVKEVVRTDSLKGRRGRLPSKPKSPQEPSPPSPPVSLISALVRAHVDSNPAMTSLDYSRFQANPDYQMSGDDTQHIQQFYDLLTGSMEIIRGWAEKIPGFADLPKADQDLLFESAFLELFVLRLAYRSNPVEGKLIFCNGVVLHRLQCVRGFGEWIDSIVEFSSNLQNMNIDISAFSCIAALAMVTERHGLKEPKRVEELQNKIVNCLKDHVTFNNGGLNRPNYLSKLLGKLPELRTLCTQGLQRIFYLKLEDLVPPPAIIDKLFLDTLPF
Sequence of Estrogen receptor (Homo sapiens) (P03372 whole entry, looked up, the tested form may be a part): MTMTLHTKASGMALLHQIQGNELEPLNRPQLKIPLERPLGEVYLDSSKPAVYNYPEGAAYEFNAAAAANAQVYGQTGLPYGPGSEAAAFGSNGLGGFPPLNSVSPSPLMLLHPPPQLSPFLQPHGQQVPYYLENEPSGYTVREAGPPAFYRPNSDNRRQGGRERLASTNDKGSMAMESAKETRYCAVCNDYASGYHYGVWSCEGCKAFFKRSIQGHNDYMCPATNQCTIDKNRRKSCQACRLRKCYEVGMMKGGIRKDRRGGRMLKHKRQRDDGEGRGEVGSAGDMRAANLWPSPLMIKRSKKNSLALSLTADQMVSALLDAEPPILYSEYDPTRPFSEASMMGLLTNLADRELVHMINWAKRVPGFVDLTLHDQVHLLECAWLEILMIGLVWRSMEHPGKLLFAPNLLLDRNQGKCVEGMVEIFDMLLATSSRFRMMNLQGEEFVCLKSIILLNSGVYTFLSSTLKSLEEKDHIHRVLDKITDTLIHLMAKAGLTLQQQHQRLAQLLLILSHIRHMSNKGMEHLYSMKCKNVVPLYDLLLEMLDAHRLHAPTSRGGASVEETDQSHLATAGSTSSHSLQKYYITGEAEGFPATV
Sequence of Bile acid receptor (Homo sapiens) (Q96RI1 whole entry, looked up, the tested form may be a part): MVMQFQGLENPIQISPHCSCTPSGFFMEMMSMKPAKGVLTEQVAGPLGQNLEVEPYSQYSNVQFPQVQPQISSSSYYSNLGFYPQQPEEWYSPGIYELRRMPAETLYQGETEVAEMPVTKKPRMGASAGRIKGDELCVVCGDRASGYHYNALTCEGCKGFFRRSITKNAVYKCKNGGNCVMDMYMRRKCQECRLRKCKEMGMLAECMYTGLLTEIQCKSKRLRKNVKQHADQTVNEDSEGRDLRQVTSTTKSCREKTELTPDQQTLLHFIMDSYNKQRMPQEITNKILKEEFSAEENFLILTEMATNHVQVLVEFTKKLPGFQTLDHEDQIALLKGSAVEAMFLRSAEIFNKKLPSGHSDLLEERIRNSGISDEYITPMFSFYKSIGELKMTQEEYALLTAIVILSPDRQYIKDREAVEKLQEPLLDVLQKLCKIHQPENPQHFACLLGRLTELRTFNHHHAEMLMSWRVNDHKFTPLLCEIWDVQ
Sequence of Hepatocyte nuclear factor 4-alpha (Homo sapiens) (P41235 whole entry, looked up, the tested form may be a part): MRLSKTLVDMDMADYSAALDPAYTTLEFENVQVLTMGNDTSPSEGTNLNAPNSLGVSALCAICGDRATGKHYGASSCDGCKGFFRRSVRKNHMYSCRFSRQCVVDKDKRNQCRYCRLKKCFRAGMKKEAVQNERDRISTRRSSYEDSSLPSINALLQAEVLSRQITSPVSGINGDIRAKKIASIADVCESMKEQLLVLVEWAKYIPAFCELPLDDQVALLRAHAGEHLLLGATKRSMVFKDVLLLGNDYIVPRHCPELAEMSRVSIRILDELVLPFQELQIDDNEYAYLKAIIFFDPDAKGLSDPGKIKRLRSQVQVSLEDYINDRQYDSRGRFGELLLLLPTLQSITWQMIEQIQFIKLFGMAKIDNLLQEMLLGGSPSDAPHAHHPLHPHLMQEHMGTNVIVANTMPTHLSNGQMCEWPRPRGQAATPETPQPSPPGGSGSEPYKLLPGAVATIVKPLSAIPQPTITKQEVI
Sequence of Oxysterols receptor LXR-alpha (Homo sapiens) (Q13133 whole entry, looked up, the tested form may be a part): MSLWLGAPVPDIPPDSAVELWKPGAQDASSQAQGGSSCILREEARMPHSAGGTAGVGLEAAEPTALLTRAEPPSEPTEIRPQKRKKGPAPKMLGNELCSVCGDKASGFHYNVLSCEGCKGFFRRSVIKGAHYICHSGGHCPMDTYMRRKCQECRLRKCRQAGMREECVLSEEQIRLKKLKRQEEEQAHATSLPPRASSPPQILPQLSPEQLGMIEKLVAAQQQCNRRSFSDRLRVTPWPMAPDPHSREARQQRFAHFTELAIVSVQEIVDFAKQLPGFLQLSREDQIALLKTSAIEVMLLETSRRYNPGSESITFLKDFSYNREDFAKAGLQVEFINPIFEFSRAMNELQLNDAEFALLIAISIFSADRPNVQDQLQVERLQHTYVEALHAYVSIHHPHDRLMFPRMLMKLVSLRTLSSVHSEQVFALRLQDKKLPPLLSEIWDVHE

For the compound `O=NN1CCCCCCC1`, the compound was called inactive in assay [1], in assay [2], in assay [3], in assay [4], in assay [5] and in [6]. For the same compound, the compound was classed as inactive in assay [7], in assay [8], in assay [9], in assay [10] and in assay [11].

As to `CC(C)(C1CCC(O)CC1)C1CCC(O)CC1` (stereo not given), the result in [1], in assay [3], in assay [12], in [13], in assay [14] and in assay [8] was inactive. The compound was called inactive in assay [10] and in assay [11]. Further, the half-maximal activity concentration (AC50) in [2] was 11.2 µM (active).

Take `Nc1ccc(-c2ccccc2)cc1`: the result in [1], in assay [3], in [7], in [14], in [8] and in assay [9] was inactive. For the same compound, the result in [10] and in assay [11] was inactive. Moreover, in [2], the AC50 is 14.8 µM (active).

Regarding `Cc1cccc(N=Nc2ccc(N(C)C)cc2)c1`, the outcome in [1], in assay [2], in assay [3], in assay [15], in assay [16] and in assay [6] was inactive. In addition, the compound was called inactive in assay [8], in [9], in [10] and in assay [11].

Regarding `Oc1c(Br)cc(Br)cc1Br`, the result in [1], in [17], in assay [12], in [16], in [6] and in assay [7] was inactive. Moreover, the result in assay [14], in assay [8], in assay [9], in assay [10] and in assay [11] was inactive. The half-maximal activity concentration (AC50) in [2] was 5.59 µM (active); in assay [3], 42 µM (active).

Regarding `CCOP(=S)(OCC)OP(=S)(OCC)OCC`, the outcome in assay [1], in assay [3], in assay [18], in [17], in [4] and in [19] was inactive. For the same compound, the compound was called inactive in assay [5], in assay [7], in assay [14], in [8], in assay [9] and in assay [10]. The call in [11] was inactive.
